Bioassay records (PubChem)
Hits are enriched below; roughly 2.1% of the tested compounds scored in any of these assays.
aSyn yeast inh: inhibitors of alpha-synuclein toxicity in yeast. Yeast expressing alpha-synuclein, growth rescue, BacTiter-Glo, 24 h. Potency, µM (series often up to 46.1 µM), inactives show at the highest dose growth rescue (activation), actives largely listed as activators. actives 0.14% (n = 370,000). AID 652106; also: % of control where 0% means no effect; nearly all actives have a fitted effect of over 65% in size
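Screening used galactose-induced yeast with toxic alpha-synuclein levels, exposed to compound for 24 hr at 30 deg C. Cell growth, read with BacTiter-Glo luminescence, gave the measured signal.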
Abeta rescue: compounds reversing amyloid beta toxicity in yeast | actives 0.063% (n = 410,000) | AID 1347071 | Potency, µM (highest dose often 46.1 µM), actives largely listed as activators | yeast expressing A-beta42, growth rescue, OD600, 48 h; response scale: 0% DMSO, 100% iron-clioquinol control; also: nearly all actives have a fitted effect of over 55% in size
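Yeast growth medium received pinned compounds, then yeast cells expressing toxic A-beta were added; plates incubated at 30 C for 48 hr. Growth read as absorbance at 600 nm, normalized to DMSO and equimolar FeCl3 plus clioquinol controls.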
TDP-43 yeast inh: inhibitors of TDP-43 toxicity in yeast; TDP-43 expressing yeast growth rescue, BacTiter-Glo, 24 h; Potency, µM (top dose mostly 46.1 µM), for inactives: at the top dose growth rescue (activation), most hits filed as activators; actives 1.8% (n = 410,000); also: % of control where 0% means no effect; nearly all actives have a fitted effect of over 50% in size
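Cell-based yeast growth screen: TDP-43 expression induced in galactose, inoculum OD600=0.02 after raffinose pregrowth to mid-log. Read-out BacTiter-Glo luminescence at 24 hr, 30 deg C; inhibition of toxicity seen as signal increase.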
FUS suppressor: FUS proteinopathy suppression in yeast; S. cerevisiae FUS-expressing, growth rescue, OD600, 24 h; Potency, µM (doses to about 76.6 µM), hits mostly activators; actives 0.24% (n = 390,000);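 also: plate controls were DMSO vehicle for no effect and reference control for full effect; nearly all actives have a fitted effect of over 55% in size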
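Yeast FUS proteinopathy model; galactose-induced FUS (2%), starting OD 0.005. Cpds in dilution series, 24hr, 30C, 99% humidity. Abs 600 nm growth. Pos ctrl CP55940 (top 92uM final); neg ctrl DMSO.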
* = called active by the depositor; i = inactive; ? = inconclusive; . = no result given; [ ] = dose if it differs, or a comment. Calls follow the shape of the dose curve; as a rule, active = well fitted curve in the direction sought with a large enough effect; inconclusive = small, poorly fitted or top-dose-only effect, or another doubt; inactive = no such curve, though single readings can be large; an effect the other way counts as inactive or inconclusive. Potency is read from the fitted curve at half-maximal effect.

SMILES	aSyn yeast inh	Abeta rescue	TDP-43 yeast inh	FUS suppressor
Cc1cccc(C(=O)Oc2ccc3ccc(O)cc3c2)c1	1%	i	8%	i
C/C(=N\OC(=O)Nc1ccc(Cl)cc1)c1ncc(C(F)(F)F)cc1N1CCOCC1	-3%	i	1%	i
CC(=O)N(O)c1ccc(C=Cc2ccccc2)cc1	2%	i	14µM*	i
CCN(Cc1ccccc1)c1ccc(/C=C(\C#N)c2ccccn2)cc1	4%	i	-17%	i
CCCS(=O)(=O)c1ncc(Cl)c(C(=O)N(Cc2ccccc2)Cc2ccco2)n1	23%	i	16µM*	i
Cc1ccc(Nc2nnns2)cc1	-18%	i	22%	i
COc1ccc2[nH]c3c(c2c1)CCN1C(=O)C(CC(=O)NCC24CC5CC(CC(C5)C2)C4)C[C@H](C(=O)N2CCOCC2)[C@@]31C (some centres not stated)	0%	i	18%	i
CC(=O)c1ccc(NC(=O)c2nc(-c3ccccc3)n(-c3ccccc3Cl)n2)cc1	.	i	14µM*	?
CCOC(=O)c1nnn(-c2nonc2N)c1CSc1ccc(C)cc1	15%	i	22µM*	i
CCOC(=O)CSC1=NC(=O)/C(=C/c2ccc(Br)cc2)S1	-31%	i	11µM*	i
Cc1ccc(S(=O)(=O)c2c(N)n(Cc3ccco3)c3nc4ccccc4nc23)cc1	2%	i	10%	22µM*
COC(=O)[C@]12C[C@H](CC(=O)NCCCCc3ccccc3)C(=O)N(Cc3ccc4c(c3)OCO4)C1=C[C@H](C(C)C)O[C@@H]2C1CC1	.	.	.	8.9µM*
COc1ccc(CN(C(=O)/C=C/C(=O)c2ccc(OC)cc2O)C(C(=O)NC2CCCCC2)c2ccncc2)cc1 (configuration not stated)	35µM*	i	28%	.
COc1ccc(NC(=O)c2ccc3nc[nH]c3c2)cc1	-6%	i	7%	i
COc1ccc(N2C(=O)CC(Sc3n[nH]c(-c4ccccc4)n3)C2=O)cc1 (configuration not stated)	-8%	i	2µM*	i
O=[N+]([O-])c1cccc(-c2c(-c3ccccc3)ncc3cc(F)ccc23)c1	-14%	i	28µM*	i
O=C(NNC(=S)Nc1cccc(C(F)(F)F)c1)c1cccc(Cl)c1	-7%	i	8.9µM*	i
COc1ccc([C@H]2CC(=O)C=C(c3ccc(C)cc3)C2)cc1OC	4%	i	13µM*	i
CCc1ccc(OC(=O)CN2C(=O)c3ccccc3C2=O)cc1	12%	i	16µM*	i
N#Cc1cc(N)ccc1Sc1ccccc1	13%	i	11µM*	i
COc1ccc(OC)c(C2=CC(=O)C[C@H](c3ccc4c(c3)OCO4)C2)c1	2%	i	25µM*	?
Nc1ccc(C#Cc2ccc3c(=O)c4ccccc4oc3c2)cc1	-1%	i	35µM*	i
Cc1nc2ccccc2n1C(=O)c1ccccc1[N+](=O)[O-]	-1%	i	20µM*	.
CC[C@@]12C(=O)N(c3cccc(F)c3)C(=O)N1[C@H](c1cccc(C)c1)[C@@H]1C(=O)N(Cc3ccccc3)C(=O)[C@@H]12	2%	i	-1%	32µM*
CSc1ccccc1NC(=O)COc1ccc(Cl)cc1C	-13%	i	16µM*	.
SMILES	aSyn yeast inh	Abeta rescue	TDP-43 yeast inh	FUS suppressor
O=c1c2ccccc2oc2ccc(C#CC3(O)CCCCC3)cc12	-12%	i	20µM*	?
CCN(CC)c1ccc(C(=C2C=CC(=[N+](CC)CC)C=C2)c2ccc(N(CC)CC)cc2)cc1	-78%	i	-97%	35µM*
O=c1c2c3c(sc2ncn1/N=C/c1ccc(Br)o1)CCCC3	-1%	i	-9%	i
COC(=O)c1ccccc1NC(=S)NC(=O)COc1ccccc1Cl	-11%	i	-4%	.
Cc1ccn(CC(=O)N2CCCC(N3CCN(c4cccc(Cl)c4)CC3)C2)n1 (configuration not stated)	2%	i	11%	i
COc1cc2c(cc1OC)CN(C(=O)Cc1c(F)cccc1Cl)CC2	10%	i	16µM*	i
O=[N+]([O-])c1ccc(O)c(/C=N/Nc2ncnc3c2cnn3-c2ccccc2)c1	4%	i	7.9µM*	i
COc1ccc(NC(=O)C(=O)NCCc2csc(-c3ccc(Cl)cc3)n2)cc1	.	i	10%	i
O=C(O)Cn1cc(/C=C/[N+](=O)[O-])c2ccccc21	-1%	i	7%[9.22 µM]	i
Cc1cc(C)cc(NC(=O)COC(=O)CCCNC(=O)c2ccc(Cl)cc2)c1	-9%	i	6%	.
Cc1ccc(C)n1-c1nnc(N2CCCC(C(=O)NCc3ccc(Cl)cc3)C2)s1 (configuration not stated)	.	i	-7%	i
Fc1ccc(-c2nc3ccc(Cl)cn3c2Cc2ccccc2)cc1	23%	i	35µM*	i
CC(=O)c1ccc(NC(=O)CN2CCC(NC(=O)c3ccccc3C)CC2)cc1	?	i	18%	i
CSc1ccccc1NC(=O)c1cc(C)on1	-3%	i	1%	i
COc1ccc(-c2sc3ccc(N4CCOCC4)cc3c2C#CC2(O)CCCCC2)cc1	1%	i	10%	i
CC(=O)c1cccc(NC(=O)c2sc(Cl)nc2C)c1	5%	i	?	i
CCOC(=O)c1c2n(c3ccc(O)cc13)CCC2	0%	i	-1%	i
O=C(NCCc1c[nH]c2ccccc12)c1ccc(Br)o1	-8%	i	4%	.
O=C(Nc1ccc(Cl)cc1C(F)(F)F)C(Sc1cccc[n+]1[O-])c1ccccc1 (configuration not stated)	4%	i	24%	i
COc1ccc(Nc2nc(N)nc(CSC(=S)N3CCN(C)CC3)n2)cc1	-6%	i	1%	i
CC(=O)N(c1ccc2oc(=O)sc2c1)S(=O)(=O)c1cccc2cccnc12	6%	i	11%	i
CCCC1(C)C(C#N)(C#N)C1(C#N)C#N	15µM*	.	.	.
COc1ccc(N2C(=O)CSC23C(=O)N2c4c(cccc43)C(C)=CC2(C)C)cc1 (configuration not stated)	16µM*	i	-16%	i
CCN1CCN(c2ccc(NC(=O)CCc3c(C)nc4c(-c5ccccc5)c(C)nn4c3C)cc2)CC1	-4%	i	17%	i
CCN(C(=O)c1ccccc1F)c1nc(-c2ccc(OC)cc2)cs1	-7%	i	20%	i
CNC(=S)N1N=C(c2ccc(Br)cc2)CC1c1ccc(Br)cc1 (configuration not stated)	15%	i	14%	i
O=C(c1cc(COc2ccc(F)cc2Cl)on1)N1CCN(C2CCCC2)CC1	-6%	i	-3%	i
C[C@@H]1CN([C@H](C)CO)C(=O)c2cc(/C=C/c3ccccc3)cnc2O[C@H]1CN(C)C(=O)NC1CCCCC1	2%	i	12%	i
C=CCC[C@H](Cc1ccc(F)cc1)C(=O)OC[C@@H](NC(=O)[C@@H](CC=C)CC(=O)N[C@@H](CO)Cc1ccccc1)C(C)(C)C	-1%	i	-30%	13µM*
CC1Nc2ncnc(N3CCc4ccccc4C3)c2N(Cc2ccc(Br)cc2)C1=O (configuration not stated)	?	i	11µM*	?
